# Screening results as filed in PubChem.
# DT40 TDP1 no CPT = qHTS for Inhibitors of human tyrosyl-DNA phosphodiesterase 1 (TDP1): qHTS in cells in absence of CPT; Potency, µM (highest dose often 46.2 µM), for inactives: top-dose activity change, negative = growth inhibition, actives largely listed as inhibitors; AID 686978, 2013; DT40 Tdp1-/- hTDP1 cells, no CPT, ATP luminescence, 48 h; actives 15% (n = 420,000); note: potency is the fitted concentration of half-maximal effect; nearly all actives have a fitted effect of over 55% in size
#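 Camptothecin absent (DMSO only). Human TDP1-complemented DT40 knockout cells, 400 cells/well, 37 °C for minimum 48 hr; ATP measured via CellTiter-Glo, 30 min dark incubation, luminescence.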
# DT40 TDP1 CPT = qHTS for Inhibitors of human tyrosyl-DNA phosphodiesterase 1 (TDP1): qHTS in cells in presence of CPT; chicken DT40 Tdp1-/-;hTDP1 cells + 20 nM CPT, ATP luminescence, 48 h; actives 12% (n = 420,000); AID 686979, 2013; Potency, µM (top dose mostly 46.2 µM), for the others: at the highest dose activity change, negative = growth inhibition, usual class: inhibitors; note: potency is the fitted concentration of half-maximal effect; nearly all actives have a fitted effect of over 55% in size
#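 Chicken DT40 Tdp1-/- cells stably complemented with human TDP1 were seeded at 400 cells/well in medium containing 20 nM camptothecin, exposed to pin-transferred compounds, and grown at 37 °C for at least 48 hr. Viability was read as ATP luminescence.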
# HT1080 IDH1KD tx = qHTS for induction of synthetic lethality in tumor cells producing 2HG: qHTS for the HT-1080-IDH1KD cell line; HT-1080 IDH1 knockdown viability, ATP luminescence, 48 h; Potency, µM (top dose mostly 46.1 µM), without a hit: at the highest dose activity, negative = toxicity, actives largely listed as cytotoxic; actives 2% (n = 360,000); AID 686971, 2013;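 note: potency is the fitted concentration of half-maximal effect; 0% = DMSO wells and -100% = cell-free medium wells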
#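 After a 2 h attachment period, IDH1KD HT-1080 cells took pin-transferred compound for 48 h at 37 °C; ATP-based luminescence after 10 min room-temperature reagent incubation reported viability.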
# ELG1 repair inh = qHTS screen for small molecules that inhibit ELG1-dependent DNA repair in human embryonic kidney (HEK293T) cells expressing luciferase-tagged ELG1. actives 2.3% (n = 330,000). HEK293T ELG1-luciferase reporter, luminescence, 16 h; DNA damage induced by 5-fluorouridine. AID 504467, 2011. Potency, µM (series often up to 46.1 µM), for inactives: top-dose activity change, negative = inhibition, most hits filed as inhibitors; note: potency is the fitted concentration of half-maximal effect; nearly all actives have a fitted effect of over 55% in size
#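 Step one: seed 2,000 cells per well. Step two: pin-transfer compound or DMSO alongside 5-fluorouridine. Step three: incubate 16 hr, 37 °C, 5% CO2. Step four: add ONE-Glo, wait 30 min, read luminescence.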
# HT1080NT lethal = qHTS for induction of synthetic lethality in tumor cells producing 2HG: qHTS for the HT-1080-NT fibrosarcoma cell line; HT-1080-NT fibrosarcoma viability, CellTiter-Glo ATP luminescence, 48 h; Potency, µM (titrated, usually from 46.1 µM), for the others: at the highest dose activity, negative = less viability, hits mostly cytotoxic; actives 1.6% (n = 360,000);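 note: NT is the 2HG producing partner of a matched IDH1 knockdown line; potency is the fitted concentration of half-maximal effect; 0% = DMSO-treated cells and -100% = media-only wells without cells; nearly all actives have a fitted effect of over 55% in size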
#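 HT-1080-NT; 750 cells/well; 5% FBS RPMI; 48 h compound, 37 degrees C; CellTiter-Glo luminescence; curve fitting and curve-class assignment.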
# IL-1B inflam inh = qHTS for Inhibitors of Inflammasome Signaling: IL-1-beta AlphaLISA Primary Screen; THP-1 LPS/ATP IL-1B secretion, AlphaLISA, 16 h; active compounds read low; activity change, % at 57.5 µM; actives 4.7% (n = 360,000); AID 743279, 2014; in the data active = activity change below about -50%; inconclusive = mostly about -30% to -49%
#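 Secreted IL-1B measured by AlphaLISA bead assay after 16 h compound exposure of THP-1 cells; compounds (final up to 57.5 uM) added 1 h before LPS (250 ng/mL) and ATP (1.25 mM) stimulation; lower signal means less secretion.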
# Numbers without * were called inactive; ? = inconclusive; . = no result shown. Sampled rows, rich in hits. Any-hit rate of the full collection: about 19%. Unless noted, calls come from the whole dose curve; as a rule, active = well fitted curve in the direction sought with a large enough effect; inconclusive = small, poorly fitted or top-dose-only effect, or another doubt; inactive = no such curve, though single readings can be large; an effect the other way counts as inactive or inconclusive. Unless noted, % is set by controls: 0 for no effect and ±100 for the full control effect.
SMILES,DT40 TDP1 no CPT,DT40 TDP1 CPT,HT1080 IDH1KD tx,ELG1 repair inh,HT1080NT lethal,IL-1B inflam inh
COCCNC(=O)C1(C)CCCN(C(=O)c2ccc(-c3ccccc3)cc2)C1 (stereo unspecified),?,?,2%,.,7%,23
Cc1[nH]c2ccccc2c1N=Nc1ccc(F)cc1,?,?,?,-5%,21µM*,?
CCOc1cc(-c2noc(-c3ccncc3)n2)cc(Br)c1OC,16µM*,?,?,11%,?,19
O=C(c1ccccc1)c1nn(-c2ccccc2)c(=O)cc1-c1ccccc1,?,?,14%,.,25%,-10
O=C(Nc1ccc(F)c(F)c1)c1cc(S(=O)(=O)N2CCc3ccccc32)ccc1F,10µM*,10µM*,.,.,.,.
CCCCNc1nc(Nc2ccc(C)c(Cl)c2)c2cnn(C)c2n1,?,23µM*,-23%,18µM*,?,-66*
O=c1cc(Br)c(O)c(Br)cc1Br,18µM*,?,15%,.,9%,?
COc1cc(/C=N/NC(=O)c2ccccn2)ccc1OC(=O)c1ccc(Br)cc1,?,18µM*,-4%,?,-16%,0
CC(=O)c1sc(N/N=C\c2ccccc2O)nc1C,0.92µM*,1µM*,?,?,?,-74*
S=C1NCCNC(=S)NCCOCCOCCOCCN1,5%,19%,5%,-15%,3%,-15
COc1ccc([C@H]2CC(=O)C=C(c3cccc(C#N)c3)C2)cc1,?,?,-1%,?,-1%,?
CCCCc1ccc(C(=O)N/C(=C\c2ccc(C)cc2)C(=O)NC2CCCCC2)cc1,15µM*,9.2µM*,.,.,.,.
CCCCN(C(=O)CSc1nnc(Nc2ccc(C)c(C)c2)s1)c1c(N)n(Cc2ccccc2)c(=O)[nH]c1=O,?,18µM*,?,11%,-26%,-77*
Cc1cccc(C(=O)Nc2ccc(N3CCN(S(C)(=O)=O)CC3)cc2)c1,-5%,9%,0%,?,17%,8
COc1ccc(OC)c(CCNc2nc3ccccc3c3nc(-c4cccnc4)nn23)c1,?,1%,.,.,.,.
Cc1ccc(NS(=O)(=O)c2c(C)[nH]c(C)c2C(=O)N2CCCC2)cc1,2%,-8%,3%,1%,11%,-11
C[C@H](CO)NC(=O)[C@H](C)[C@H]1C[C@]1(C)[C@H](NC(=O)OCc1ccccc1)c1ccccc1,?,?,13%,0%,19%,-1
O=C(c1cccc(F)c1)N1CCC[C@@]2(CCN(Cc3ccccc3)C2)C1,-22%,14%,.,.,.,.
CC(C)(C)OC(=O)C[C@@H]1C/C=C\C[C@@H](CC(=O)NCCO)C(=O)NC[C@@H](c2ccccc2)OC1=O,-7%,1%,7%,14%,?,1
CCC(=O)Nc1ccccc1-c1nc2ccccc2n(CC(=O)Nc2ccccc2OC)c1=O,5.8µM*,5.8µM*,.,.,.,.
Cc1cc(C(=O)NC2CCCc3c2cnn3-c2cccc(C)c2C)no1 (stereo unspecified),16µM*,21µM*,?,?,-25%,-3
CCn1c(/C=C/N(C)c2ccccc2)[n+](CC)c2ccc(Cl)cc21,1.3µM*,0.58µM*,-23%,?,7.1µM*,-98*
CCOc1ccccc1CNC(=O)CCc1c(C)nn(-c2ccc(N3CCCCC3)nn2)c1C,21µM*,?,.,.,.,.
COc1cccc(C(=O)Nc2ccccc2N2CCCC2)c1,?,18µM*,0%,-5%,3%,-18
Cc1cc(C)n2nc(Sc3ncccc3[N+](=O)[O-])nc2n1,?,?,-1%,6%,-1%,17
SMILES,DT40 TDP1 no CPT,DT40 TDP1 CPT,HT1080 IDH1KD tx,ELG1 repair inh,HT1080NT lethal,IL-1B inflam inh
Cc1ccc(-c2ccnc(-n3ncc(C(=O)N(C)CC4CCCN(C)C4)c3C)n2)o1 (stereo unspecified),-5%,29%,.,.,.,.
COC(=O)c1ccc2c(=O)[nH]c(COC(=O)CCC(=O)c3ccc(Cl)cc3)nc2c1,3%,14%,6%,1%,12%,-1
Cc1ccc(C(=O)OCC(=O)Nc2ccccc2C(F)(F)F)cc1S(=O)(=O)N1CCCCC1,?,?,0%,?,0%,-13
O=C1C(Cl)=C(NCCCN2CCOCC2)C(=O)c2ccccc21,13µM*,18µM*,?,.,-18%,-96*
Cc1cc(C)c2cc(C#N)c(NCCCN)nc2c1,21µM*,?,-25%,.,?,0
O=C(Nc1cccc(S(=O)(=O)NC2=NCCCCC2)c1)c1cc(-c2ccncc2)nc2ccccc12,23µM*,?,3%,?,-4%,?
Cc1nn(CC(=O)NCc2cc3ccccc3[nH]2)c(C)c1[N+](=O)[O-],-20%,-26%,-3%,19%,0%,-65*
Cc1ccc2c(C)nc(/N=C(\N)NC(=O)N3c4ccccc4Sc4ccccc43)nc2c1,21µM*,?,-2%,6%,0%,-15
CC(=O)Nc1ccc(Oc2ccc(-c3noc(C)n3)cc2)cc1,-26%,0%,4%,.,4%,-16
C[C@@H]1CN([C@H](C)CO)C(=O)c2cccc(NC(=O)NC3CCCCC3)c2O[C@@H]1CN(C)C(=O)Nc1ccc(C(F)(F)F)cc1,?,16µM*,?,-22%,?,-67*
CC(C)(C)c1ccc(/C=C/C(=O)Nc2ccncc2)cc1,7.3µM*,10µM*,?,?,?,?
O=C1CCCN1C(=O)CSc1ccc2ccccc2n1,0%,15%,10%,18%,19%,19
NCCCC[C@H](N)C(=O)O,9%,-7%,.,.,.,.
COC(=O)c1cc(C(=O)N2CCN(c3ncccn3)CC2)cc([N+](=O)[O-])c1,-7%,-19%,0%,-4%,0%,6
Cc1[nH]n(-c2ccc([N+](=O)[O-])cc2)c(=O)c1C=NCCN1CCN(C(=O)c2ccccc2)CC1,10µM*,10µM*,?,3%,?,-6
